The structures appear in SMILES notation. The whole screen tested about 140,000 compounds, of which about 4,300 (3.1%) were called active. Inconclusive results (about 21%) are left out.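 The calls were made as follows: active = readout at or below -70, meaning at least 70% loss of cells showing the perinucleolar compartment, a nuclear body marking cancer cells; inconclusive = readout between -30 and a set limit; inactive = the rest.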 For the sample, actives were picked, then their nearest neighbours and some compounds at random.

The assay can be described thus: High Content Assay for Compounds that inhibit the Assembly of the Perinucleolar Compartment.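 Also: plate controls were DMSO wells for no effect and camptothecin positive control wells for full effect.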 The conditions noted are these: PC3M PTB-GFP, PNC prevalence imaging, 16 h; at 10 µM; hits give low values. An outline of the steps:
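PC3M cells stably expressing PTB-GFP, 750–1000 cells/well, treated 16 h at 37 °C with compound (23 nl of library stock), in duplicate. After paraformaldehyde fixation and Hoechst stain, imaged at 20x; PNC prevalence scored by image analysis.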
On to `C/C(=N/NS(=O)(=O)c1ccccc1)c1ccc(NC(=O)C(F)(F)F)cc1`, for which the activity change (PNC), negative = inhibition was 8.62% (inactive).

Turning to `NNC(=O)c1ccc(Cl)cc1Cl`, the activity change (PNC), negative = inhibition is 5.71% (inactive).

As for `O=C(CSc1nnc(SCc2ccc(Cl)cc2)s1)N/N=C/c1ccccc1Cl`, the activity change (PNC), negative = inhibition was -24.9% (inactive).

In the case of `COC(=O)c1ccc(Cc2ccccc2)o1`, the activity change (PNC), negative = inhibition is 13.6% (inactive).

As for `COc1ccc(OC)c(NC(=O)Cn2c(=O)oc3ccccc32)c1`, the activity change (PNC), negative = inhibition is 0.891% (inactive).

In the case of `CC(=O)Nc1cccc(/C(C)=N/NC(=O)c2ccccc2Cl)c1`, the activity change (PNC), negative = inhibition was 5.62% (inactive).

With `O=C(COc1ccccc1F)NNC(=O)c1ccc(N2CCCCC2)c([N+](=O)[O-])c1`, the activity change (PNC), negative = inhibition was -26.5% (inactive).

For `Cc1ccccc1CN(c1ccc(C(=O)NCC2CCCO2)cc1)S(C)(=O)=O` (stereo not drawn), the activity change (PNC), negative = inhibition was -1.65% (inactive).

Consider `COC(=O)c1c(NC(=O)c2cccs2)sc2c1CCCC2`, for which the activity change (PNC), negative = inhibition was -6.02% (inactive).

For `Cc1ccc(SCC(=O)Nc2ccc3c(c2)OCCO3)cc1`, the activity change (PNC), negative = inhibition was 36.7% (inactive).

As to `CC(=O)Nc1ccc(C(=O)OCC(=O)Nc2ccc([N+](=O)[O-])cc2C(F)(F)F)cc1`, the activity change (PNC), negative = inhibition was -8.91% (inactive).

For the molecule `O=C(Nc1cc(C(F)(F)F)ccc1Cl)c1cc(C2CC2)on1`, the activity change (PNC), negative = inhibition is -19.5% (inactive).

Turning to `CCC(C)NC(=O)c1ccc(N2CCC3(CC2)OCCO3)c([N+](=O)[O-])c1` (stereo not drawn), the activity change (PNC), negative = inhibition was 36.6% (inactive).

`Cc1nn(Cc2ccc(F)cc2)c(C)c1NC(=O)c1cccnc1Cl`: the activity change (PNC), negative = inhibition was -102% (active).

For `COc1ccc(CNC(=O)CN(Cc2ccc(Cl)cc2)S(C)(=O)=O)cc1`, the activity change (PNC), negative = inhibition was 48.3% (inactive).

As to `CC(C)OCCCNC(=O)c1cc(Sc2ccc(F)cc2)nc2ccccc12`, the activity change (PNC), negative = inhibition was -1.71% (inactive).

In the case of `CCn1nc(C)c(/C=N/NC(=O)Cc2ccc(Cl)cc2)c1C`, the activity change (PNC), negative = inhibition is 49.9% (inactive).

As for `Cc1cc(C)cc(NC(=S)NCCCN2CCOCC2)c1`, the activity change (PNC), negative = inhibition is 26.5% (inactive).

With `CCc1cccc(CC)c1NC(=O)COc1ccccc1C(=O)c1cc(C#N)c(=O)n(C2CCCCC2)c1`, the activity change (PNC), negative = inhibition is -12.2% (inactive).

Turning to `O=C(ON=C1CCN(S(=O)(=O)c2ccccc2)CC1)c1ccc(Cl)cc1`, the activity change (PNC), negative = inhibition was -100% (active).

Take `CC(C)(C)c1ccc(NC(=O)COC(=O)CCc2nc3ccccc3c(=O)[nH]2)cc1`: the activity change (PNC), negative = inhibition is -24.2% (inactive).

As for `CCNC(=O)NC(=O)C(C)OC(=O)C1CCN(S(=O)(=O)c2ccccc2F)CC1` (stereo not drawn), the activity change (PNC), negative = inhibition was -28.8% (inactive).

`O=C(Nc1cccc2ccccc12)N1CCN(Cc2ccc3c(c2)OCO3)CC1`: the activity change (PNC), negative = inhibition is -95.4% (active).

Regarding `Cc1ccc(Cl)cc1N1CCN(C(=O)c2cccc3c(=O)c(C)c(-c4ccccc4)oc23)CC1`, the activity change (PNC), negative = inhibition was 2.98% (inactive).

As to `Cc1ccc(C)c(NC(=O)CCC(=O)NNC(=O)c2cccs2)c1`, the activity change (PNC), negative = inhibition was 30.9% (inactive).

Regarding `COC(=O)C1=CN(C)C=C(C(=O)OC)C1c1ccc(Cl)cc1Cl`, the activity change (PNC), negative = inhibition is -80.4% (active).

For the molecule `CC(C)c1nccn1S(=O)(=O)c1cc([N+](=O)[O-])ccc1Cl`, the activity change (PNC), negative = inhibition is 2.64% (inactive).

For the molecule `COC(=O)Cc1csc(/N=C/c2c(O)n(-c3cccc(C(F)(F)F)c3)c(=O)c3ccccc23)n1`, the activity change (PNC), negative = inhibition was -11.4% (inactive).

Turning to `COC(=O)Cc1ccc(NC(=S)NCc2ccccc2)cc1`, the activity change (PNC), negative = inhibition is -25.7% (inactive).

Regarding `N#C/C(=C\c1ccccc1C(F)(F)F)C(=O)Nc1ccccc1F`, the activity change (PNC), negative = inhibition is -16.5% (inactive).

As to `COc1ccc(S(=O)(=O)NC(CC(=O)NCc2ccccc2OC)c2ccco2)cc1` (stereo not drawn), the activity change (PNC), negative = inhibition was 32.4% (inactive).

For the molecule `O=C(NCc1cccnc1)c1cn(-c2ccccc2)nc1-c1cccs1`, the activity change (PNC), negative = inhibition is -139% (active).

Turning to `Cc1nonc1NC(=O)c1ccccc1Br`, the activity change (PNC), negative = inhibition is -15.2% (inactive).

With `CC(=O)c1c(Nc2ccccc2)sc(C(=O)c2ccccc2)c1C`, the activity change (PNC), negative = inhibition was 73.7% (inactive).

`Cc1cc(C)nc(NC(=O)Nc2ccccc2C(F)(F)F)n1`: the activity change (PNC), negative = inhibition is -23.4% (inactive).

Take `CCOC(=O)c1c(NC(=O)CCl)sc(C(=O)N(CC)CC)c1C`: the activity change (PNC), negative = inhibition is 4.89% (inactive).

`CCOc1ccc(NC(=O)CSc2ncnc3c2sc2ccccc23)cc1`: the activity change (PNC), negative = inhibition was 42.2% (inactive).

On to `COc1ccc(NC(=O)c2ccc(OC)cc2)cc1`, for which the activity change (PNC), negative = inhibition was 29.1% (inactive).

For the molecule `COc1ccc(C(=O)Nc2nc(-c3ccc(OC)cc3)c(-c3ccc([N+](=O)[O-])cc3)s2)cc1`, the activity change (PNC), negative = inhibition is -23.3% (inactive).

With `CCOC(=O)c1c(-c2cccc(C)c2)csc1NC(=O)c1c(-c2ccccc2)noc1C`, the activity change (PNC), negative = inhibition was -101% (active).

`CCOC(=O)Nc1sc(C(=O)N(C)C)c(C)c1C(=O)OCC`: the activity change (PNC), negative = inhibition is 10.4% (inactive).

For the molecule `COc1ccc(/C=C(\C#N)C(=O)NCCCn2ccnc2)cc1`, the activity change (PNC), negative = inhibition is 60.5% (inactive).

For `CCC(C)(C)NC(=O)C(c1cccn1C)N(Cc1ccc(C)cc1)C(=O)Cn1nnc2ccccc21` (stereo not drawn), the activity change (PNC), negative = inhibition was 27.9% (inactive).

For `O=C(NC(=S)NC1CCSC1=O)c1ccccc1F` (stereo not drawn), the activity change (PNC), negative = inhibition was 12.8% (inactive).

As for `CCN1CCN(C(=O)C2(NC(=O)Nc3cccc(F)c3)CCCCC2)CC1`, the activity change (PNC), negative = inhibition was -83.6% (active).

Consider `N#Cc1cccc(NC(=O)COC(=O)c2ccccc2C(=O)c2ccc(Cl)c([N+](=O)[O-])c2)c1`, for which the activity change (PNC), negative = inhibition is -102% (active).

As to `C=C(C)C1CC=C(C)/C(=N\NC(=O)CNc2ccccc2OC)C1` (stereo not drawn), the activity change (PNC), negative = inhibition is -81.8% (active).

As to `Cc1c(Cl)cccc1NC(=O)Nc1ccc(C(=O)N2CCCC2)cc1`, the activity change (PNC), negative = inhibition was -83.7% (active).

The values above are taken from PubChem BioAssay AID2417 (National Center for Advancing Translational Sciences (NCATS), 2010).
